Compound activity: PubChem, National Center for Advancing Translational Sciences (NCATS)
The sample as a whole holds a higher share of hits than the screen did.
Pf Dd2 growth: Plasmodium falciparum Dd2 growth inhibition; P. falciparum Dd2 growth, SYBR Green, 72 h; Potency, µM (highest dose often 28.9 µM), inactives show top-dose activity, negative = inhibition, usual class: inhibitors; hit rate 4.3% among 120,000; AID 1347417; active = well fitted inhibition curve with a large enough effect;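 also: plate controls were DMSO vehicle for no effect and reference drug for full effect; nearly all actives have a fitted effect of over 65% in size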
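Readout: SYBR Green fluorescence, 485 nm excitation, 535 nm emission, after ~16 h lysis at 37C. Before that, Dd2-infected red cells (2.5% hematocrit) grew 72 h with compound, 29 uM top final concentration.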
The depositor's hits bear a star; i = inactive; [ ] = remark or other dose. Potency is read from the fitted curve at half-maximal effect.

SMILES	Pf Dd2 growth
CS(=O)(=O)N1CC2(CCCN2Cc2ccc(Cl)cc2)Cc2ccccc21 (stereo not given)	-20%
COc1ccc(C(=O)N[C@@H]2CCC[C@@H]2C(=O)Nc2cc(F)ccc2C)cn1	11%
CCO[C@H]1CN(Cc2ccc(OC)c(OCc3cccc(F)c3)c2)C[C@@H]1O	13µM*
CCOC(=O)C[C@@H]1C[C@@H](C(C)C)[C@H](CNC(=O)c2ccncc2)C=C1C	i
Cc1noc([C@@H](C)NS(=O)(=O)c2ccc(Cl)cc2)c1C(=O)O	22%[44.1 µM]
COc1ccc2nc(CO[C@H]3CN(Cc4ccccn4)C[C@H]3F)[nH]c2c1	-22%[44.1 µM]
COc1ccc(CCC(=O)N2CCCN(c3cc(-c4ccc(Br)cc4)[nH]n3)CC2)cc1	-8%
Cc1cccc(C)c1NC(=O)C1CCN(S(=O)(=O)c2cccc3nsnc23)CC1	16%
COc1ccc(CNC(=O)c2nc3nc(-c4ccccc4)c(Cl)cc3n2C)cc1OC	9%[44.1 µM]
O=C(NCCCN1CCCc2ccccc21)c1cccnc1N1CC2CC(C1)[C@H]1CCCC(=O)N1C2 (stereo not given in full)	i
CCn1cc(S(=O)(=O)NCC2Cn3cccc3C(=O)N2C)cn1 (stereo not given)	-15%
CSc1ccc(CCNC(=O)c2ccc(-n3c(C)cc4c3CCC(C)C4)cc2)cc1 (stereo not given)	42%[5.79 µM]
CC1=C[C@@H](CNC(=O)c2cnccn2)[C@H](C(C)C)C[C@H]1Cc1nnc(-c2ccccc2F)o1	-6%
CCN(C(=O)C1CCN(S(=O)(=O)c2cc(Br)cc3c2N(C(C)=O)CC3)CC1)c1cccc(C)c1	5µM*
CN(C)c1ccc2ncc(Nc3ccccc3)n2n1	-6%[44.1 µM]
Cc1ccc(C(=O)N2CCC(c3nn(Cc4ccccc4)c(=O)[nH]3)CC2)cc1	-8%
CN(Cc1cc(-c2cccs2)n[nH]1)C(=O)c1cn(CCN)nn1	-5%
COCCNc1ccc(-c2noc([C@@H]3CCCN3Cc3cc(OC)c(OC)c(OC)c3)n2)cn1	8.9µM*
COC(=O)c1ccc(CN2C(=O)[C@@H]3C[C@@H](O)CN3C3(CN(Cc4ccccc4)C3)C2=O)cc1	i
CCn1ncc(CN2CCCC23CCN(c2ccc(C(F)(F)F)cn2)CC3)c1C	10µM*
CCc1nncn1C1CCN(S(=O)(=O)c2ccccc2C)CC1	i
O=C(c1cccnc1)N1CC[C@H]2COC(=O)N2c2cc(F)ccc2C1	-11%[44.1 µM]
COc1ccc(C(=O)NC2CCN(C(=O)N3CC4CC(C3)[C@H]3CCCC(=O)N3C4)CC2)cn1 (stereo not given in full)	i
CS(=O)(=O)N1C[C@H]2CCN(C(=O)Cc3ccccc3Cl)C[C@H]21	-1%
N[C@H]1CN(S(=O)(=O)c2ccc(OC(F)F)cc2)C[C@@H]1C1CC1	5.6µM*
SMILES	Pf Dd2 growth
Cn1nccc1OCc1cn2c(=O)n(C)cc(-c3cccc(C(F)(F)F)c3)c2n1	-16%[44.1 µM]
COc1cccc(NC(=O)CSC2=Nc3ccccc3C3=NC(CC(=O)NCc4cccs4)C(=O)N23)c1 (stereo not given)	i
Cc1ccc(-c2noc(CCCC(=O)N3CCc4nc5cc(-c6ccccc6)[nH]n5c(=O)c4C3)n2)cc1	15%[5.79 µM]
CCOC(=O)C1CCN(C(=O)c2nn(-c3ccc(OC)c(Cl)c3)c(=O)c3c2c2ccccc2n3C)CC1	11µM*
Cc1ccc(-n2c(C3CCN(C(=O)C4(c5ccccc5)CC4)CC3)n[nH]c2=O)cc1	-5%
CC(C)Oc1cccc(-c2nnc(CCC(=O)NC3CCCCC3)c(=O)[nH]2)c1	-7%
CC1=NS(=O)(=O)N(C)C=C1C(=O)OCc1noc(-c2cccs2)n1	32%
O=C(c1ccccc1)n1nc(-c2ccccc2)nc1NCc1ccc(F)cc1	13%
Cc1ccc(C(=O)N2CCC(c3nn(-c4ccc(Cl)cc4)c(=O)[nH]3)CC2)cc1	-20%
Cc1ccc(C)c(N2CCN(C(=O)CCC(=O)Nc3ccc4nc(N5CCCCC5)cc(C)c4c3)CC2)c1	i
COCC(=O)N[C@@H]1CN(Cc2cnn(C)c2C)C[C@H]1CO	i
CCCSc1ncc(CN2CCCC(c3nnc(CN(C)C)n3C)C2)cn1 (stereo not given)	8%
c1ccc(Cn2cc(CN3CCCC3)c(-c3ccc4c(c3)OCO4)n2)cc1	11µM*
COc1ccc(C(CNC(=O)COc2ccc(Cl)c(C)c2)N2CCOCC2)cc1 (stereo not given)	3.5µM*
COc1ccc(-c2ccc3c(c2)C(=O)N2CC[C@H](NC(=O)CSC)C[C@H]2C(=O)N3)cc1	i
Clc1ccc(CN2CCc3nc(N4CCN(c5ccccn5)CC4)ncc3C2)cc1	-5%
Cc1cc(C)n(Cc2ccc(C(=O)N3CC[C@H](CO)[C@H](O)C3)cc2)n1	9%
CC(C)CC(=O)Nc1ccc2c(c1)CCC(=O)N2CC(C)C	i
CN(Cc1ccc(CN2CCCC(O)(CO)C2)o1)S(C)(=O)=O (stereo not given)	26%
COc1ncccc1-c1csc(CN2CCCC(C)(NC(C)=O)C2)c1 (stereo not given)	i
CCCS(=O)(=O)N[C@@H]1CN(c2ncccn2)C[C@H]1CN(C)C	i
Cc1ccc2c(c1)N(C(=O)Cn1ccn3nc(-c4ccc(F)cc4)c(CO)c3c1=O)CCO2	i
COc1cccc(NC(=O)Cn2c(C)cc3nc4n(c(=O)c32)CCCCC4)c1	-11%
COc1ccccc1NC(=O)COc1cccc(-c2nnc3n2CCCC3)c1	0.63µM*
COc1ccc(C(=O)NCCn2cccc2-c2nc(-c3ccccc3)no2)cc1F	5µM*
SMILES	Pf Dd2 growth
CC(=O)NC1(C)CCN(Cc2cccc(-c3cccc(Cl)c3)c2)C1 (stereo not given)	-14%[44.1 µM]
COc1ccc(N2CCN(c3ncnc4c3cnn4-c3ccc(C)c(Cl)c3)CC2)cc1	40%
COC1CN(C2CCN(C(=O)c3ccoc3)CC2)C12CCOCC2 (stereo not given)	-24%
CCOCCn1c(=O)n(Cc2noc(C(C)(C)C)n2)c2cc(C(=O)O)cnc21	2%
O=C1[C@H]2CN(Cc3ccc(Br)cc3)C[C@H]2C(=O)N1CCc1ccccc1	-12%
O=C(c1cccs1)N1CCn2c(nnc2[C@@H]2C[C@@H](O)CN2Cc2ccccc2)C1	15%
CN1Cc2c(cc(N3CCOCC3)nc2-c2cccc(N[S+](C)(=O)[O-])c2)C1=O	-22%[44.1 µM]
O=C(Nc1ccc(F)cc1)N1CCC(O)(c2csc(CN3CCc4ccccc4C3)n2)CC1	-7%
COc1ccc(Cn2c(CCC(=O)Nc3cc(C)cc(C)c3)nc3cccnc32)cc1	-20%
Cc1cccc(-c2nc3c4ccccc4nc(N4CCN(c5ccc(F)cc5)CC4)n3n2)c1	-3%
CNC(=O)CCn1ncc2cc(OC3CCc4cccc(-c5ccccc5)c43)ccc21 (stereo not given)	2.8µM*
O=C(c1ccc2c(c1)N(Cc1cccc(F)c1)C(=O)c1ccccc1S2)N1CCCC1	i
COc1cc(OC)c(OC)cc1CN1CCc2nc(Nc3ccc4c(c3)OCCO4)ncc2C1	10µM*
